# Data reported in PubChem BioAssay (NCI).
# About 83,000 compounds went through this panel and 20% of them were active in at least one assay; those are over-represented in the sample as a whole.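 Plates (96-well) were seeded with cells, treated with compound at one concentration, and incubated for 48 hours before percent growth was determined.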 A number with no mark means an inactive call. Active and inactive are the calls of the source. Rule for the calls: active = growth percent below 10; inactive = the rest.
# What was measured:
# Assay in all cases: NCI-60 one-dose screen, 48 h (100 = growth as untreated, 0 = no growth, -100 = all killed)
# Details in all cases: 10 µM unless noted
# SR leukemia = test system: SR leukemia
# RPMI-8226 leukemia = test system: RPMI-8226 leukemia
# OVCAR-8 ovarian = test system: OVCAR-8 ovarian
# OVCAR-5 ovarian = test system: OVCAR-5 ovarian
# SK-OV-3 ovarian = test system: SK-OV-3 ovarian
# OVCAR-3 ovarian = test system: OVCAR-3 ovarian
# HS 578T breast = test system: HS 578T breast
# NCI/ADR-RES ovarian = test system: NCI/ADR-RES ovarian
# OVCAR-4 ovarian = test system: OVCAR-4 ovarian
# IGROV1 ovarian = test system: IGROV1 ovarian
SMILES,growth (SR leukemia),growth (RPMI-8226 leukemia),growth (OVCAR-8 ovarian),growth (OVCAR-5 ovarian) [%],growth (SK-OV-3 ovarian),growth (OVCAR-3 ovarian),growth (HS 578T breast),growth (NCI/ADR-RES ovarian),growth (OVCAR-4 ovarian),growth (IGROV1 ovarian)
CC(CNc1nc(Nc2ccc(Cl)c(Cl)c2)nc(C(Cl)(Cl)Cl)n1)N(C)C (stereo not given),-42.6% (active),-12.5% (active),-50.8% (active),33.7,25.9%,-67.8% (active),-20.8% (active),-23.6% (active),–,–
Clc1ccc(Cn2cc(-c3nc4ccc(Br)nc4n3Cc3ccc(Cl)cc3)c3cccnc32)cc1,61%,67.6%,77.2%,–,80.9%,93.5%,92.7%,90.8%,87.6%,77.3%
CN1CCN(CCOc2ccc(-c3cnc4c(-c5cccc(F)c5)cnn4c3)cc2)CC1,-12.8% (active),31.7%,69.8%,–,106%,56.1%,77.6%,72.8%,65.5%,63.8%
O=[N+]([O-])c1cccc(/C=N\Nc2ccccc2)c1,89.6%,86.5%,63.8%,74.7,95.8%,73.1%,71.7%,48.7%,–,–
CCC(c1ccc(OC)cc1)C(CC)c1ccc(O)c(CN2CCCCC2)c1 (stereo not given),-3.74% (active),5.83% (active),80.4%,–,84.9%,73.9%,79%,60.9%,67.1%,69.6%
COC(=O)[C@]12CC[C@@H](C(C)=O)[C@@H]1[C@H]1CC[C@@H]3[C@@]4(C)C/C(=C/c5cccnc5)C(=O)C(C)(C)[C@@H]4CC[C@@]3(C)[C@]1(C)CC2,12.3%,2.88% (active),38.7%,–,93.7%,49%,74.8%,52.5%,26.7%,85.8%
Cc1ccc2oc(=O)cc(-c3sc(N4CCCCC4)nc3-c3ccccc3)c2c1,77.3%,99.9%,98.4%,–,86.9%,97.2%,96.7%,98.4%,92.4%,59.9%
CC(=O)N1N=C(c2ccc(C)cc2)CC1c1ccc(Oc2ccc(Br)cc2)cc1 (stereo not given),93.9%,74.8%,85.2%,–,62.1%,88.3%,87.4%,73.1%,74.6%,66.7%
CC1(C)CC[C@]2(CO)CC[C@]3(C)C(=CC[C@@H]4[C@@]5(C)CC[C@H](NCO)C(C)(C)[C@@H]5CC[C@]43C)[C@@H]2C1,-34.7% (active),-29.1% (active),-35.6% (active),–,70.8%,-66.2% (active),11.4%,-64.8% (active),-32.5% (active),-56% (active)
CN1CCN(CC#CCn2c3c(c4ccccc42)C[C@]2(C)[C@H]4CC[C@@H]5[C@H]6[C@H]7OC(=O)[C@@]6(CCC7(C)C)CC[C@@]5(C)[C@]4(C)CC[C@H]2C3(C)C)CC1,0.535% (active),59.2%,60.3%,–,106%,80.2%,101%,77%,74.1%,90.9%
O=c1c(CNc2ccc(S(=O)(=O)Nc3ncccn3)cc2)coc2ccccc12,100%,73.1%,–,96.3,98.7%,111%,102%,104%,104%,95.2%
NNC(=O)c1nc2ccccc2[nH]1,96.4%,–,97.1%,97.9,83.3%,108%,109%,112%,118%,106%
COc1ccc(-c2nc3ncccn3c2-c2nc3ccc(Br)cc3[nH]2)cc1,61.1%,60.6%,–,95.6,–,72.7%,–,87.3%,101%,94%
COc1ccc2nc(-c3c(-c4ccccc4)nc4ncccn34)[nH]c2c1,90.3%,88%,–,97.9,109%,108%,–,–,93.2%,111%
Cc1ccccc1-c1nc(C(Cl)Cl)nc2cc(-c3ccccc3)nn12,50.2%,61.6%,86.9%,–,–,28.3%,70%,65.3%,77.5%,59.9%
COc1ccc(-c2cc(/C=C/C(=O)c3ccc(OC)c(OC)c3)[nH]n2)cc1,-32.7% (active),-48.4% (active),–,48.5,49.3%,-14.6% (active),–,-0.366% (active),32.7%,61%
COc1cc2c(cc1OC)C(=O)/C(=C/c1cc(-c3ccc4c(c3)OCO4)n[nH]1)C2,-43.8% (active),-46.7% (active),–,37.9,33.6%,-50.4% (active),–,-15% (active),14.4%,52.7%
O=S(=O)(NCCNc1cc(-c2cn(-c3ccccc3)nc2-c2cccc(O)c2)ccn1)c1ccc(C(F)(F)F)cc1,-23.1% (active),18.5%,48.3%,–,54%,49.2%,48.6%,43.4%,39%,43.3%
COc1cc(C(=O)/C=C/c2cc(-c3ccc4c(c3)OCO4)n[nH]2)cc(OC)c1OC,-25.3% (active),-42.4% (active),–,57.6,60.8%,-17.8% (active),–,-13.5% (active),27.7%,64.8%
O=C1c2cccc3cccc(c23)C(=O)N1CC#Cc1ccc2c3c(cccc13)C(=O)N(CCN1CCNCC1)C2=O,2.23% (active),8.66% (active),93.9%,–,132%,106%,106%,102%,85.3%,91.4%
COc1ccc(-c2cc(/C=C/C(=O)c3ccc(N)cc3)[nH]n2)cc1,-20.2% (active),-29.9% (active),–,54.5,-8.64% (active),-34.1% (active),–,17.5%,33.1%,32.8%
O=C(N/N=C\c1c(O)ccc2ccccc12)C1CC1,18.3%,40.4%,33.1%,–,44.9%,1.02% (active),74.6%,9.42% (active),–,24.3%
Nc1ncnc2nc(Br)[nH]c12,91.8%,–,92.8%,99.8,95.2%,106%,103%,97.1%,102%,106%
